The nature of test [1]: qHTS RealTime-Glo MT Cell Viability Assay in HEK293 cells - 0 hour (AID 1224880). Note: top concentration of the series differs between compounds; nearly all actives have a fitted effect of over 45% in size. The method in brief: (§1)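 HEK293 cells mixed with RealTime-Glo reagents (NanoLuc plus cell-permeant prosubstrate) at 600 cells/well, preincubated 5 h at 37 C/5% CO2, then given 23 nL compound in DMSO. Nonlytic luminescence from viable cells was read at 0, 8, 16, 24, 32 and 40 h.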
(In general: In qHTS, concentration-response curves come from the screen itself.)

Test [2] is described as follows: A CellTox Green Cytotoxicity Assay to monitor cytotoxicity in HEK293 cells - 32 hour (AID 1224881). Note: nearly all actives have a fitted effect of over 40% in size. Note: potency is the fitted concentration of half-maximal effect. The method in brief:
(§2)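 HEK293 cells premixed with CellTox Green dye were seeded at 600 cells/well and left 5 h at 37 C/5% CO2 before pin transfer of 23 nL compound in DMSO. Fluorescence from dye bound to dead-cell DNA was read during 40 h treatment.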

The nature of test [3]: A CellTox Green Cytotoxicity Assay to monitor cytotoxicity in HepG2 cells - 0 hour (AID 1224882). Note: nearly all actives have a fitted effect of over 35% in size. Note: potency is the fitted concentration of half-maximal effect. The procedure, abridged: (§3)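 HepG2 cells were seeded together with the CellTox Green dye at 600 cells/well, left 5 h at 37 C/5% CO2, then given compounds in DMSO. Fluorescence from dye bound to dead-cell DNA was read repeatedly over 40 h of treatment at 37 C.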
A short description of test [4]: A CellTox Green Cytotoxicity Assay to monitor cytotoxicity in HepG2 cells - 32 hour (AID 1224883). Note: nearly all actives have a fitted effect of over 50% in size. Note: potency is the fitted concentration of half-maximal effect. The procedure, abridged: as §3
Test [5] can be described thus: A CellTox Green Cytotoxicity Assay to monitor cytotoxicity in HEK293 cells - 8 hour (AID 1224884). Note: nearly all actives have a fitted effect of over 35% in size. Note: potency is the fitted concentration of half-maximal effect. The procedure, abridged: as §2
Test [6] can be described thus: qHTS RealTime-Glo MT Cell Viability Assay in HepG2 cells - 16 hour (AID 1224885). Note: nearly all actives have a fitted effect of over 50% in size. The procedure, abridged: (§4)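 HepG2 cells (600/well) were dispensed with RealTime-Glo reagents, incubated 5 h at 37 °C, then treated with compounds in DMSO for up to 40 h. Nonlytic NanoLuc luminescence reflecting viable cells was read at each stated time point.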
Test [7] can be described thus: qHTS RealTime-Glo MT Cell Viability Assay in HEK293 cells - 24 hour (AID 1224886). For activity change, negative = cytotoxicity: top concentration of the series differs between compounds. Note: nearly all actives have a fitted effect of over 50% in size. Note: potency is the fitted concentration of half-maximal effect. The method in brief: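 HEK293 cells seeded with NanoLuc/prosubstrate reagent, rested 5 h at 37 C, then dosed and kept at 37 C up to 40 h. Nonlytic real-time luminescence from viable cells read at 0, 8, 16, 24, 32 and 40 h.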
Test [8] can be described thus: qHTS RealTime-Glo MT Cell Viability Assay in HEK293 cells - 8 hour (AID 1224887). For activity change, negative = cytotoxicity: top concentration of the series differs between compounds. Note: nearly all actives have a fitted effect of over 50% in size. Note: potency is the fitted concentration of half-maximal effect. The procedure, abridged: as §1
Test [9] can be described thus: A CellTox Green Cytotoxicity Assay to monitor cytotoxicity in HEK293 cells - 16 hour (AID 1224888). Note: nearly all actives have a fitted effect of over 35% in size. Note: potency is the fitted concentration of half-maximal effect. The method in brief: as §2
The nature of test [10]: qHTS RealTime-Glo MT Cell Viability Assay in HepG2 cells - 0 hour (AID 1224889). Note: nearly all actives have a fitted effect of over 50% in size. The method in brief:
as §4

The structures appear in SMILES notation. Unmarked numbers belong to inactive results. Results filed as inconclusive are left out. Calls of active or inactive are those of the source. Calls come from the whole dose curve; as a rule, active = well fitted curve in the direction sought with a large enough effect in the repeat runs; inconclusive = weak or mixed curves; inactive = no such curve, though single readings can be large; an effect the other way counts as inactive or inconclusive.
% is set by controls: 0 for no effect and ±100 for the full control effect.

As to `Cl/C=C\Cl`, the Potency entry in test [1], in [2], in test [3], in [4], in test [5] and in test [6] was “inactive” throughout. Also, the Potency entry in test [7], in [8], in [9] and in test [10] was “inactive” throughout.

For `CCOP(=O)(OCC)Oc1ccc([N+](=O)[O-])cc1`, the Potency result in [1], in [2], in test [3], in test [4], in test [5] and in test [6] was “inactive” throughout. Further, the Potency result in test [7], in test [8], in test [9] and in test [10] was “inactive” throughout.

For the compound `C[C@]12CC[C@H]3[C@@H](CCC4=CC(=O)CC[C@@H]43)[C@@H]1CC[C@@H]2OC(=O)CCC1CCCCC1`, the Potency result in test [1], in [2], in [3], in [4], in [5] and in test [6] was “inactive” each time. Moreover, the Potency result in test [7], in test [8], in test [9] and in [10] was “inactive” throughout.

For the compound `C=CCC1([C@H](C)CCC)C(=O)NC(=O)NC1=O`, the Potency result in test [1], in test [2], in test [3], in [4], in test [5] and in test [6] was “inactive” throughout. Besides, the Potency entry in test [7], in test [8], in [9] and in test [10] was “inactive” each time.

As for `c1ccoc1`, the Potency entry in [1], in [2], in test [3], in test [4], in [5] and in test [6] was “inactive” each time. Further, the Potency result in test [7], in [8], in test [9] and in [10] was “inactive” in each case.

With `CCC(Br)(CC)C(=O)NC(N)=O`, the Potency entry in test [1], in [2], in [3], in test [4], in test [5] and in test [6] was “inactive” throughout. In addition, the Potency entry in [7], in test [8], in [9] and in test [10] was “inactive” throughout.

Regarding `NCC(CC(=O)O)c1ccc(Cl)cc1` (stereo unspecified), the activity change, negative = cytotoxicity in test [1] was -1.28% [at 0.29 µM]; in test [7], 4.3% [at 0.29 µM]; in [8] it was 1.53% [at 0.29 µM]; in test [10] it was -4.46% [at 0.29 µM]. Also, the cytotoxicity increase in test [2] was -17.2% [at 0.29 µM]; in test [4], -7.65% [at 0.29 µM]; in test [5] it was -12.5% [at 0.29 µM]. The cytotoxicity in test [3] is 0.813% [at 0.29 µM]. Also, the activity change, negative = cytotoxic in [6] is -0.45% [at 0.29 µM]. The activity change in test [9] is -9.31% [at 0.29 µM, stronger effect = higher value].

Take `Nc1ccc([N+](=O)[O-])cc1[N+](=O)[O-]`: the Potency result in test [1], in [2], in test [3], in test [4], in test [5] and in test [6] was “inactive” throughout. In addition, the Potency result in [7], in [8], in [9] and in [10] was “inactive” each time.

With `C=C(C#N)CCC#N`, the Potency result in test [1], in test [2], in [3], in test [4], in test [5] and in test [6] was “inactive” throughout. The Potency result in test [7], in test [8], in test [9] and in [10] was “inactive” throughout.

On to `COC(=O)C(Br)CBr` (stereo unspecified), for which the Potency entry in test [1], in test [2], in [3], in [4], in test [5] and in test [6] was “inactive” each time. Moreover, the Potency result in [7], in test [8], in test [9] and in [10] was “inactive” in each case.

Turning to `ClCC(Br)CBr` (stereo unspecified), the Potency entry in [1], in [2], in test [3], in [4], in test [5] and in [6] was “inactive” each time. Also, the Potency entry in [7], in test [8], in test [9] and in test [10] was “inactive” throughout.

In the case of `COc1nn(C(=O)NS(=O)(=O)c2ccccc2OC(F)(F)F)c(=O)n1C`, the Potency result in test [1], in [6], in test [7], in test [8] and in [10] was “inactive” throughout. Besides, the Potency in [2] is 20 µM (active); in [3], 39.9 µM (active); in [4], 39.9 µM (active); in [5], 31.7 µM (active); in [9] it was 22.4 µM (active).

On to `CCOP(=O)(OCC)SCCSCC`, for which the Potency result in test [1], in test [2], in test [3], in test [4], in test [6] and in test [7] was “inactive” each time. Besides, the Potency result in [8], in test [9] and in [10] was “inactive” in each case.

Consider `CCc1ccc(C(=O)NN(C(=O)c2cc(C)cc(C)c2)C(C)(C)C)cc1`, for which the Potency entry in [1], in [2], in [3], in [4], in test [5] and in test [6] was “inactive” each time. The Potency entry in test [7], in test [8], in test [9] and in [10] was “inactive” each time.

In the case of `O=C(NC(=O)c1c(F)cccc1F)Nc1cc(Cl)c(Oc2ncc(C(F)(F)F)cc2Cl)c(Cl)c1`, the Potency entry in test [1], in [2], in test [3], in test [4], in test [5] and in [8] was “inactive” throughout. The Potency result in test [9] and in test [10] was “inactive” throughout.

In the case of `ClC=C(Cl)Cl`, the Potency entry in test [1], in [2], in [3], in test [4], in test [5] and in [6] was “inactive” each time. The Potency entry in test [7], in test [8], in test [9] and in [10] was “inactive” each time.

Consider `CCCCc1c(C)nc(NCC)nc1OS(=O)(=O)N(C)C`, for which the Potency result in [1], in test [2], in test [3], in test [4], in test [5] and in test [6] was “inactive” throughout. In addition, the Potency result in test [9] and in test [10] was “inactive” throughout. For the same compound, the Potency is 12.3 µM (active) in test [7] and 9.77 µM (active) in test [8].

`N#Cc1ccc(Cl)cc1`: the Potency entry in test [1], in test [2], in test [3], in [4], in test [5] and in [6] was “inactive” each time. The Potency result in test [7], in test [8], in test [9] and in [10] was “inactive” in each case.

Take `O=C(O)c1ccccc1C(=O)Nc1cccc2ccccc12`: the Potency result in test [1], in test [2], in test [3], in [4], in test [5] and in test [6] was “inactive” in each case. Also, the Potency entry in test [8], in test [9] and in test [10] was “inactive” in each case.

For `NC(=O)C(Cl)(Cl)Cl`, the Potency entry in test [1], in test [2], in test [3], in test [4], in test [6] and in test [7] was “inactive” throughout. In addition, the Potency entry in test [8], in [9] and in [10] was “inactive” each time.

As to `NCCCNCCCN`, the Potency result in test [1], in [3], in [4], in test [5], in [6] and in [7] was “inactive” in each case. Moreover, the Potency result in [8] and in [10] was “inactive” throughout. In [2], the Potency was 62.6 µM (active).

Regarding `CCCCOC(=O)c1ccccc1C(=O)OCc1ccccc1`, the Potency result in [1], in [2], in [3], in test [4], in test [5] and in test [6] was “inactive” throughout. Besides, the Potency entry in test [9] and in test [10] was “inactive” each time.

`CCCC(=O)Cl`: the Potency result in test [1], in test [2], in [3], in [4], in [5] and in [6] was “inactive” each time. Also, the Potency entry in [7], in test [8] and in [10] was “inactive” each time.

`CCCCCCCCCCOC(=O)c1ccccc1C(=O)OCCCCCCCCCC`: the Potency entry in test [1], in test [2], in [3], in test [4], in [5] and in test [6] was “inactive” throughout. In addition, the Potency entry in test [7], in [8], in test [9] and in test [10] was “inactive” each time.

Source of the values: PubChem BioAssay (Tox21).
